From PubChem BioAssay (NCATS)
Inconclusive results are not listed. Where a call stands in place of a potency, no number is given. A number with no mark means an inactive call. The source made the active and inactive calls. Calls follow the shape of the dose curve; as a rule, active = well fitted curve in the direction sought with a large enough effect; inconclusive = small, poorly fitted or top-dose-only effect, or another doubt; inactive = no such curve, though single readings can be large; an effect the other way counts as inactive or inconclusive.

Key:
[1] = Quantitative highthroughput screen to assess conditional lethalithy of SEM cells grown in Human Plasma-Like Medium with dialyzed fetal bovine serum (HPLM+ds) (AID 1963882); also: nearly all actives have a fitted effect of over 35% in size; also: potency is read from the fitted curve at half-maximal effect; as to viability: series mostly up to about 46 µM
Procedure, shortened: (§1)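 Each medium arm—HPLM with 10% dialyzed FBS, or RPMI1640 with 5 mM glucose and 10% untreated or dialyzed FBS—was screened against an 11-point, 3-fold compound titration for 48 h at 37 °C, with CellTiter-Glo luminescence as endpoint.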

[2] = Quantitative highthroughput screen to assess conditional lethalithy of SEM cells grown in RPMI1640 with unreated serum (RPMI+s) (AID 1963883); also: nearly all actives have a fitted effect of over 35% in size; also: potency is read from the fitted curve at half-maximal effect
Procedure, shortened: as §1

[3] = Quantitative highthroughput screen to assess conditional lethalithy of P12 Ichikawa cells grown in RPMI1640 with untreated serum (RPMI+s) (AID 1963881); conditions: Potency: viability; also: nearly all actives have a fitted effect of over 35% in size; also: potency is read from the fitted curve at half-maximal effect; as to viability: series mostly up to about 46 µM
Procedure, shortened: as §1

[4] = Quantitative highthroughput screen to assess conditional lethalithy of P12 Ichikawa cells grown in Human Plasma-Like Medium with dialyzed fetal bovine serum (HPLM+ds) (AID 1963879); conditions: Potency: viability; also: nearly all actives have a fitted effect of over 35% in size; also: potency is read from the fitted curve at half-maximal effect; as to viability: series mostly up to about 46 µM
Procedure, shortened: as §1

[5] = Cellular viability qHTS for adrenocortical cancer (ACC) cell line SW-13 (AID 1963989); conditions: SW-13 ACC cells viability, CellTiter-Glo, 48 h; activity (max response): active compounds read low; also: nearly all actives have a fitted effect of over 65% in size; also: potency is read from the fitted curve at half-maximal effect;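 as to activity (max response): cells grown in serum-free medium with ITS supplement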
Procedure, shortened: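 SW-13 cells in ITS-supplemented serum-free DMEM were plated overnight, then exposed for 48 h at 37C to compound titrations (up to 46 uM final). Viability was read by CellTiter-Glo luminescence; four-parameter logistic fits gave IC50 and efficacy.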

[6] = Quantitative highthroughput screen to assess conditional lethalithy of NOMO1 cells grown in RPMI1640 with dialyzed fetal bovine serum (RPMI+ds) (AID 1963877); also: nearly all actives have a fitted effect of over 30% in size; also: potency is read from the fitted curve at half-maximal effect; as to viability: series mostly up to about 46 µM
Procedure, shortened: as §1

[7] = Quantitative highthroughput screen to assess conditional lethalithy of P12 Ichikawa cells grown in RPMI1640 with dialyzed fetal bovine serum (RPMI+ds) (AID 1963880); conditions: Potency: P12-Ichikawa viability; also: nearly all actives have a fitted effect of over 35% in size; also: potency is read from the fitted curve at half-maximal effect
Procedure, shortened: as §1

[8] = Quantitative highthroughput screen to assess conditional lethalithy of NOMO1 cells grown in Human Plasma-Like Medium with dialyzed fetal bovine serum (HPLM+ds) (AID 1963878); also: nearly all actives have a fitted effect of over 35% in size
Procedure, shortened: as §1

[9] = Quantitative highthroughput screen to assess conditional lethalithy of SEM cells grown in RPMI1640 with dialyzed fetal bovine serum (RPMI+ds) (AID 1963884)
Procedure, shortened: as §1

[10] = Cellular viability qHTS for adrenocortical cancer (ACC) cell line NCI-H295R (AID 1963990); also: nearly all actives have a fitted effect of over 60% in size
Procedure, shortened: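 Luminescent ATP read-out (CellTiter-Glo, 20 min RT) after 48 h drug exposure of NCI-H295R cells; a titration up to 46 uM final. Data normalized to doxorubicin (100% inhibition) and DMSO (0%); 4-parameter fit gives IC50, max response.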

Compound: C[C@](O)(CS(=O)(=O)c1ccc(F)cc1)C(=O)Nc1ccc(C#N)c(C(F)(F)F)c1
- Potency [1]: inactive
- Potency [2]: inactive

Compound: COc1ccc2c(c1)[C@]13CCCCC1C(C2)N(C)CC3 (stereo not given in full)
- Potency [3]: inactive
- Potency [1]: inactive

Compound: Cc1ccccc1-n1c(Cn2cnc3c(N)ncnc32)nc2cccc(C)c2c1=O
- Potency [4]: inactive
- Potency [1]: 0.296 µM (active)
- activity (max response) [5]: 9.58%

Compound: COC1=CC(C)=C[C@@H](C)[C@@H](O)[C@@H](C)CC(C)=CC=C[C@H](OC)[C@H]([C@@H](C)[C@@H](O)[C@H](C)[C@@]2(O)C[C@@H](O)[C@H](C)[C@@H](C(C)C)O2)OC1=O
- Potency [6]: 0.0743 µM (active)
- Potency [7]: 0.0662 µM (active)

Compound: NC1CC1c1ccccc1 (stereo not given)
- Potency [6]: inactive
- Potency [7]: inactive
- Potency [3]: inactive
- Potency [1]: inactive
- Potency [2]: inactive

Compound: C[C@@H]1[C@@H](C(=O)C[C@H]2O[C@@H]3O[C@]4(C)CC[C@@H]5[C@H](C)CC[C@@H]([C@H]2C)[C@@]35OO4)O[C@@H]2O[C@]3(C)CC[C@H]4[C@H](C)CC[C@@H]1[C@@]24OO3
- Potency [4]: 23.5 µM (active)
- Potency [3]: 23.5 µM (active)
- Potency [1]: 26.4 µM (active)

Compound: CC(=O)OCC1=C(C(=O)O)N2C(=O)[C@@H](N)[C@@H]2SC1
- Potency [4]: 1.48 µM (active)
- Potency [1]: inactive

Compound: C[C@H]1CCCC=CC2C[C@H](O)C[C@@H]2[C@H](O)C=CC(=O)O1 (stereo not given in full)
- Potency [8]: inactive
- Potency [4]: 0.0372 µM (active)
- Potency [9]: inactive

Compound: CC(=Cc1csc(C)n1)[C@@H]1C[C@H]2O[C@@H]2CCC[C@H](C)[C@@H](O)[C@@H](C)C(=O)C(C)(C)[C@@H](O)CC(=O)O1
- Potency [4]: inactive
- Potency [1]: inactive

Compound: O=[N+]([O-])c1ncc[nH]1
- Potency [8]: inactive
- Potency [3]: inactive
- Potency [1]: inactive
- Potency [9]: inactive

Compound: C[C@]12CC[C@H]3[C@@H](CCC4=CC(=O)CC[C@@]43C)[C@H]1CC[C@H]2O
- Potency [6]: inactive
- Potency [3]: inactive
- Potency [1]: inactive

Compound: COc1cc(C)[nH]c(=O)c1CNC(=O)c1c(C)n([C@H](C)C2CCN(CC(F)(F)F)CC2)c2ccccc12
- activity (max response) [5]: 8.69%

Compound: COc1cc(C(=O)N2CC[C@@H](O)[C@@H](N)C2)cc2nc(-c3cc4ccccc4n3CC3CC3)n(C)c12
- Potency [3]: 1.05 µM (active)

Compound: C1=C2CCCN[C@H]2[C@@H]2C[C@H]1[C@@H]1CCCCN1C2
- Potency [8]: inactive
- Potency [1]: inactive

Compound: CC(=O)O[C@@]12CO[C@H]1C[C@H](O)[C@@]1(C)C(=O)[C@H](O)C3=C(C)[C@@H](O)C[C@@](O)([C@@H](OC(=O)c4ccccc4)[C@@H]21)C3(C)C
- Potency [6]: 13.2 µM (active)
- Potency [7]: 11.8 µM (active)
- Potency [3]: 9.35 µM (active)

Compound: C[C@@H]1O[C@@H](O[C@@H]2C=C3CC[C@@H]4[C@@H](CC[C@]5(C)[C@H](c6ccc(=O)oc6)CC[C@@]45O)[C@@]3(C)CC2)[C@H](O)[C@H](O)[C@H]1O
- Potency [4]: 0.0209 µM (active)
- Potency [3]: 0.0418 µM (active)
- Potency [1]: 0.0235 µM (active)

Compound: CC(O)(CS(=O)(=O)c1ccc(F)cc1)C(=O)Nc1ccc(C#N)c(C(F)(F)F)c1 (stereo not given)
- Potency [1]: inactive
- Potency [2]: 14.8 µM (active)

Compound: c1ccc2c(CN3CCNCC3)cccc2c1
- Potency [8]: inactive
- Potency [1]: inactive
- Potency [9]: inactive
- activity (max response) [5]: 3.38%

Compound: C[C@]12CC[C@H]3[C@@H](CCC4=CC(=O)CC[C@@]43C)[C@H]1CC[C@H]2OC(=O)CCC1CCCC1
- Potency [1]: inactive
- Potency [2]: inactive
- activity (max response) [5]: -10.5%

Compound: CCOC(=O)c1c(C(C#N)=CN)c2ccc(Cl)c(Cl)c2n1C
- Potency [7]: inactive
- Potency [3]: inactive
- Potency [2]: 18.7 µM (active)
- activity (max response) [5]: -1.19%
- Potency [10]: inactive

Compound: CC(=CCCC1=CCC(C2=CC(=O)OC2O)OC1O)CCC1=C(C)CCCC1(C)C (stereo not given)
- Potency [6]: inactive
- Potency [3]: inactive
- Potency [1]: inactive

Compound: CC(C)N[C@@H]1CCn2c(=O)[nH]c3cccc(c32)[C@@H]1O
- Potency [6]: inactive
- Potency [3]: inactive
- Potency [1]: inactive

Compound: O=c1[nH]c2ccc(Cl)cc2c(N[C@@H]2CN3CCC2CC3)c1-c1nc2ccccc2[nH]1
- Potency [7]: 0.372 µM (active)
- Potency [3]: 0.166 µM (active)
- Potency [1]: 0.0418 µM (active)
- Potency [5]: 3.55 µM (active)

Compound: C[C@]12COC(=O)C[C@@H]1CC[C@@H]1[C@H]2CC[C@@]2(C)[C@H]1CC[C@]2(C)O
- Potency [6]: inactive
- Potency [3]: inactive
- Potency [1]: inactive

Compound: COc1ccc2c(c[n+](C)c3c4cc5c(cc4ccc23)OCO5)c1OC
- Potency [4]: 16.6 µM (active)
- Potency [3]: 11.8 µM (active)
- Potency [1]: 14.8 µM (active)
- Potency [2]: 8.33 µM (active)

Compound: CC[C@H]1C=CC=CC[C@@H](C)[C@H](O)[C@@](C)(O)C(=O)[C@@H](C)[C@H](O)[C@@H](C)C(=O)[C@@H](C)[C@H](O)[C@@H](C)C=CC(=O)O[C@@H]2[C@@H](C)[C@H](CC1)O[C@]1(CC[C@H](C)[C@H](C[C@@H](C)O)O1)[C@H]2C
- Potency [6]: 4.69 µM (active)
- Potency [7]: 5.26 µM (active)
- Potency [3]: 16.6 µM (active)
